High-throughput results as filed in PubChem.
HDAC3 inhib: inhibitors of human histone deacetylase 3; O15379; recombinant HDAC3, fluorogenic peptide/trypsin coupled, fluorescence; inhibition, % at 8.3 µM; 320,000 compounds, 0.15% hits; AID 2718; in the data active means inhibition above about 26%, passing the limit was not always enough
H9c2 protect: modulators protecting cardiomyocytes from myocardial damage | H9c2 cardiomyocytes, H2O2 injury protection, ATPLite, 2 h | protection from H2O2 cell death, % at 20 µM | 360,000 compounds, 0.63% hits;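 active means compounds giving at least 50% protection of heart cells from peroxide-induced death in the single-dose screen, raw or plate-pattern-corrected value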;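 further: 0% = DMSO wells with peroxide and 100% = DMSO wells without peroxide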
Neddyl block: blocks human cullin neddylation; inhibition, % at 25 µM; 360,000 compounds, 0.58% hits; P61081+Q13564; TR-FRET cullin neddylation, biochemical; in the data active means inhibition above about 36%
Target sequence (P61081 whole entry, looked up): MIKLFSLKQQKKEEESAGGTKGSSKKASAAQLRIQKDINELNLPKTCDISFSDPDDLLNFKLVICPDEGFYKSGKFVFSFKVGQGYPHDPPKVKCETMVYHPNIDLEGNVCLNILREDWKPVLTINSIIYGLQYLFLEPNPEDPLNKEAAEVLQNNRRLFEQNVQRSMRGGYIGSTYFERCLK
Target sequence (Q13564 whole entry, looked up): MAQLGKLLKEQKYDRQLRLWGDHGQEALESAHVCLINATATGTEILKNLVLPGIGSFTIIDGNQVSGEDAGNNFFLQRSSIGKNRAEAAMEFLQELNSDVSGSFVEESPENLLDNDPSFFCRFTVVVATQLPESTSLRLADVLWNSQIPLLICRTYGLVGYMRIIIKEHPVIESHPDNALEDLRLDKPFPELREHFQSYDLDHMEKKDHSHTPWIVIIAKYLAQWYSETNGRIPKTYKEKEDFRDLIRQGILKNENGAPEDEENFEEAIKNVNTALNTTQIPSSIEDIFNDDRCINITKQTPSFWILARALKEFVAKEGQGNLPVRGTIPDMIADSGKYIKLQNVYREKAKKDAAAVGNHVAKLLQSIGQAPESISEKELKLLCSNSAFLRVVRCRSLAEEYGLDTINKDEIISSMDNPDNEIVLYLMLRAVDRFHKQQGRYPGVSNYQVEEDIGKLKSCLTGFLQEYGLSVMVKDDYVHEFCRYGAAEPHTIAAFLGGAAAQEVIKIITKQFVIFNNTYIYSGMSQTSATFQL
GRK2 aptamer HTS: inhibitors of human GRK2 displacing RNA aptamer. P25098. bead flow cytometry, FAM-aptamer displacement from GRK2. inhibition of aptamer binding, % at 10 µM. 330,000 compounds, 0.59% hits;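 active means inhibition of aptamer binding above 40%, roughly 3 SD of noise, on plates passing a quality check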;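 further: median bead fluorescence of bound FAM aptamer so fluorescent compounds give negative values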
* hit, by the source's call; ? = inconclusive; . = not tested or not shown. Compounds with a hit are over-represented: about 1.8% of the library has one in this group of screens.

SMILES | HDAC3 inhib | H9c2 protect | Neddyl block | GRK2 aptamer HTS
COc1ccc(-c2nnc(NC(=O)c3ccc(F)cc3)o2)cc1 | 0.1 | 67.8* | 14.3 | 0.0
CCOC(=O)c1sc(N2N=C(C)/C(=C\c3ccc(OCC(=O)OC)cc3)C2=O)nc1C | . | 58.1* | -20.1 | 4.0
CCN(C[C@H]1N[C@@](CC)(C(=O)OC)[C@H]2C(=O)N(Cc3ccccc3)C(=O)[C@@H]12)C(=O)c1ccc(C(C)(C)C)cc1 | . | 63.4* | 9.5 | 0.0
Cn1nc(-c2ccccc2F)c2cc(C(=O)Nc3ccc4c(c3)OCCO4)sc21 | 8.6 | 55.5* | 36.5 | 4.0
CC(=O)c1sc(NC(=O)c2cc3c(C)nn(-c4ccccc4)c3s2)nc1C | -1.8 | -5.7 | -23.1 | 2.0
C[C@H]1CCCCO[C@H](CN(C)S(=O)(=O)c2cn(C)cn2)[C@@H](C)CN([C@@H](C)CO)C(=O)c2cc(NS(=O)(=O)c3ccccc3)ccc2O1 | . | -2.7 | -0.1 | .
Cc1cc(N2CCOCC2)nc2ccccc12 | -3.3 | 5.6 | 31.4 | 0.0
S=c1[nH]nc(-c2cc(-c3ccccc3)n[nH]2)n1/N=C/c1cccc(Cl)c1 | ? | -3.8 | 90.0* | 0.0
O=C(COc1ccc(Cl)cc1)NCc1nnc(SCC(=O)N2CCCCCC2)o1 | 0.0 | -4.5 | 0.3 | 0.0
O=C(N/N=C/c1ccccn1)c1cc(-c2cccc3ccccc23)n[nH]1 | 8.3 | 56.3* | -10.8 | 2.0
Cc1cc(NS(=O)(=O)c2ccc(NC(=O)c3ccc(F)cc3)cc2)nc(C)n1 | 0.8 | -5.5 | 17.0 | 5.0
COc1ccc(NC(=O)COC(=O)c2cc3c(s2)CCC3)cc1 | 0.9 | -11.2 | -22.2 | 43.0*
Cc1cc(O)c(C=Nc2ccc(N3CCOCC3)cc2)c(C)c1Cl | -5.1 | 83.1* | -18.1 | 4.0
C=CCOc1ccc2c(CC)cc(=O)oc2c1C | -11.9 | 3.1 | 41.8* | 0.0
CCc1nc2ccc(C(=O)N3CCN(C(=O)c4ccco4)CC3)cn2c1N(C)C(=O)Nc1ccccc1OC | . | 0.9 | 1.7 | .
Cc1nn(-c2ccccc2)c(C)c1C(=O)OCC(=O)N(C)c1c(N)n(Cc2ccccc2)c(=O)[nH]c1=O | -0.5 | 7.5 | 5.5 | 0.0
COC(=O)c1ccc(OC(=O)c2cccnc2)cc1 | 41.7* | 4.0 | -8.4 | 0.0
Cn1c(=O)n(CCc2ccccc2)c(=O)c2c1nc1n2CCN1Cc1ccco1 | -0.3 | 98.1* | -2.1 | 2.0
Cc1nc2ccc(N=NC3=C(O)CC(C)(C)CC3=O)cc2s1 | 6.6 | 12.5 | -41.4 | 1.0
COc1ccc(OC)c(/C=C/C(=O)N(C)CC(=O)Nc2ccc(N3CCOCC3)cc2)c1 | 1.9 | -4.6 | 59.9* | 1.0
COc1cc(/C=N/NC(=O)c2nc(-c3ccccc3)n(-c3ccccc3)n2)ccc1O | 12.9 | 0.2 | 13.3 | 1.0
O=C(O)c1ccccc1-c1ccccc1C(=O)Nc1ccc2c(c1)C(O)c1ccccc1-2 (stereo not drawn) | . | -4.2 | 21.2 | .
Cc1oc(C)c2c(=O)ccc3c(c12)OC(N)=C(C#N)C3c1ccccc1 (stereo not drawn) | 0.2 | 24.1 | -17.1 | 0.0
O=C(COc1ccccc1)NCC(=O)N/N=C/c1ccc(O)cc1O | . | 60.2* | 0.6 | 0.0
C/C(=N\NC(=O)c1cc2ccccc2cc1O)c1ccc(C)o1 | 0.4 | 9.8 | 40.3* | 0.0
SMILES | HDAC3 inhib | H9c2 protect | Neddyl block | GRK2 aptamer HTS
Cc1cccc(NC(=O)COc2ccccc2C(=O)NC(C)c2ccccc2)c1 (stereo not drawn) | 3.4 | -6.6 | -2.3 | 5.0
COc1cccc(NC(=O)C2(C)CCN2C(=O)Cc2ccc(C(C)C)cc2)c1 (stereo not drawn) | . | 0.1 | 2.2 | .
Cc1ccc(N2C(=O)C(NC(=O)c3ccccc3F)(C(F)(F)F)C3=C2CC(C)(C)CC3=O)cc1 (stereo not drawn) | -2.8 | 2.1 | -69.9 | 75.0*
O=C(NNC(=S)NC(=O)c1cccc([N+](=O)[O-])c1)c1ccc(O)cc1 | 4.3 | 14.4 | -28.0 | 2.0
COc1ccc(NC(=O)/C(C#N)=C/c2ccc(Br)o2)cc1 | 5.5 | 11.3 | -11.8 | 67.0*
Cc1noc(C)c1COc1ccc(C(=O)NCCc2ccccn2)cc1 | 2.4 | -2.0 | -1.5 | 0.0
Cc1ccccc1NC(=O)COC(=O)c1cc(=O)c2ccccc2o1 | 1.9 | . | . | 7.0
CCOc1ccc2oc(C(=O)OCC(=O)N3CCCC(C)C3)c(C)c2c1 (stereo not drawn) | -22.9 | 0.7 | 59.5* | 0.0
Cn1c2c(c(=O)n(C)c1=O)C(c1ccccc1Cl)CC(=O)N2 (stereo not drawn) | -1.3 | 17.4 | 5.4 | 3.0
CCOc1ccc(-c2nnn(CC(=O)Nc3ccccc3OC)n2)cc1OCC | 3.4 | -0.7 | -13.0 | 3.0
CCCc1nc2ccc(NC(C)=O)cc2c(=O)n1Cc1ccccc1Cl | -15.6 | -7.5 | 0.1 | 1.0
